Measurements from the supplement of paper PMC6555819.

The sequences below were run on VDR:RXRa (NR concentration 270 nM, RXRa partner concentration 90 nM) (assay: PBM binding z-score (relative to random genomic background probes); higher = stronger binding; sequences stand for … in GC…GCGATTGACAGCGTAGAATGAAGG).
How it was run: (§1)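 Each nuclear receptor dimer, without ligand, was incubated for 1 h on custom Agilent 4×180K protein-binding microarrays. Binding was detected with antibodies against each partner (one per run), and scanned fluorescence was regression-normalized. The binding z-scores are referenced to random human genomic background probes.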

Point of comparison: ATCTCTAGGTGAAAGTTCAGTGAATCCCGAGGAT, PBM binding z-score 1.83. Against it:
- CCTAGTTGGTCAAGGTCACGCACGCTATAGGTAC — higher, 4.45
- GATACAGGGTCATCTAGAGGCCAGAGTATGGAAA — higher, 5.14
- AGTCAAAGTTCACTAGGTTACGTAAGATTCAGCT — higher, 4.71
- CCAGACAGGTGAAAGGTAACTCACTCTGGTACGC — lower, 0.767
- CAAACTAGGTCAAGGTCAAATTCGGTTTGTGCCA — higher, 5.06
- CAAACTAGGTCACGAAAGGTCAAAATCGAATGAC — higher, 6.51
- CCTACTGGGCCAAGGTCATTGACCAGTCAAAGCA — higher, 3.38
- CCTGCTAGTTCATGGTCAGCTAATCTACAGTATG — lower, 0.708
- TCTAGTTCGTCACGGAGGTCACACACGACGGGTA — higher, 4.68
- ACTCGGAGGACAAAGGTAAGAGCTACGCCAGTGA — lower, -0.371
- GGAACTAGGGCAAAGTTGATAGCATCTGTCGACG — lower, -0.0768
- ATCGAAAGGTCGTGAGGTGAGTACACAGAAAGGC — higher, 4.14
- ATATGTAGGTTAGCGGGGGTCATTCAGACTAGGC — higher, 6.4
- CGTCCAAGGTCAGCAGGTGAGTGAAAGCGACGTG — higher, 2.67
- TAGCCTCGGTCATTGGGCCAGTATAGTACGCATC — lower, -0.539
- CGCACTAGGTCATTGACAGGACAGTGAATAGTAA — higher, 2.36
- TTACCAAAGTGAAAGGTCGTTGATGCACGCCTTG — higher, 1.86
- CCTAGTAGGTTATGGGGCATTCAGGCAACGGTGA — lower, 0.233
- AGTCAAAGTTCATCTGGGTAACGTAAGATATGCT — higher, 4.96
- TCTTGTAGATCAAAGGTCAAGAAAGCCGAAGCCT — higher, 4.14

Each sequence was assayed on VDR homodimer (NR concentration 270 nM) in the same assay as above.
How it was run: as §1

Point of comparison: CCTGCTAGTTCAATGGTCAGCTAAAGCAGCTCGC, PBM binding z-score 0.706. Against it:
- CCTAGTTGGTCAAGGTCACGCACGCTATAGGTAC — higher, 3.96
- GATACAGGGTCATCTAGAGGCCAGAGTATGGAAA — higher, 2.85
- AGTCAAAGTTCACTAGGTTACGTAAGATTCAGCT — higher, 3.98
- CCAGACAGGTGAAAGGTAACTCACTCTGGTACGC — lower, -0.0544
- ATCTCTAGGTGAAAGTTCAGTGAATCCCGAGGAT — higher, 1.33
- CAAACTAGGTCAAGGTCAAATTCGGTTTGTGCCA — higher, 4.1
- CAAACTAGGTCACGAAAGGTCAAAATCGAATGAC — higher, 3.13
- CCTACTGGGCCAAGGTCATTGACCAGTCAAAGCA — higher, 2.59
- TTAACAAGGTGAAAGGTCGTTGATGCACGCCTTG — higher, 1.24
- CCTGCTCGGTCAATGGTCAGCTAAAGCAGCTCGC — lower, -0.799
- CGTCAAAGTTCAAGGTAATGTAACAGAAAGCAGC — higher, 3.14
- CAAACTAGGTCAAAGGTCAAAGACGAGCCAACCA — higher, 3.33
- CCTACTGGGCCATTGAGAGGTCATTGATCATATG — higher, 3.78
- CCTGCTAGTTCATGGTCAGCTAATCTACAGTATG — higher, 1.09
- TCTAGTTCGTCACGGAGGTCACACACGACGGGTA — higher, 3.58
- AGAATGAGGTTAGCAAAGATCAGGGAAACGCTTG — lower, -0.135
- TAGCCTAGGTCATTCAGGGGCTAGTATAGAAAGC — higher, 0.805
- ACTCGGAGGACAAAGGTAAGAGCTACGCCAGTGA — lower, -0.2
- TCATATAGGTAATCAGGTGAAAGTCCGTAAGTTA — lower, 0.521
- CCTACTGGGCCAAAGGTCATTGACTCCAATGCTC — higher, 1.82
- AAATGTAGGTTAAGGGTCATTCAGGTTGGTTCGC — higher, 4.26
- GGAACTAGGGCAAAGTTGATAGCATCTGTCGACG — lower, -0.235
- CAAACTAGGTCAAGGGGTCAAAGTCCGCTTCCCG — higher, 4.55
- ATCGAAAGGTCGTGAGGTGAGTACACAGAAAGGC — higher, 1.92
- CGAACTAGTTCAAGGACAGTGAATCTCCGCACGC — higher, 0.883
- ATATGTAGGTTAGCGGGGGTCATTCAGACTAGGC — higher, 5.45
- CGTCCAAGGTCAGCAGGTGAGTGAAAGCGACGTG — lower, 0.692
- TAGCCTCGGTCATTGGGCCAGTATAGTACGCATC — lower, -0.289
- GCTAGTTGGTCAGTAAATGGTCACACACCGGTCG — lower, 0.116
- AGACAAAGTTCAGGACGAGGTAACGTAAAGCACG — higher, 2.08
- CGCACTAGGTCATTGACAGGACAGTGAATAGTAA — higher, 1.54
- ATGGAAAGGTCGTGAGGTGAGTATACAGAAAGGC — higher, 1.72
- ATATCTAGGTAAAAGTTCAGTGAATCCCGAGGAT — higher, 2.01
- CCTACTGGGCCGAGGTCATTGATCAGTCAAAGCA — higher, 4.32
- TTACCAAAGTGAAAGGTCGTTGATGCACGCCTTG — higher, 1.41
- CCTAGTAGGTTATGGGGCATTCAGGCAACGGTGA — lower, 0.0809
- AGTCAAAGTTCATCTGGGTAACGTAAGATATGCT — higher, 4.81
- TCTTGTAGATCAAAGGTCAAGAAAGCCGAAGCCT — lower, 0.514
